Measured values published in PubChem BioAssay (NCI).
About 79,000 compounds went through this panel and 15% of them were active in at least one assay; those are over-represented in the sample as a whole. Values without a mark were called inactive. Activity calls are given as the source filed them. No stated cut-off is given here; in the data, active means growth inhibition above about 70%; inactive means the rest.

Tests used:
[1] = NCI Yeast Anticancer Drug Screen. Data for the rad52 strain (AID 147);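 further: 0% = growth of vehicle-treated control cultures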; details: S. cerevisiae rad52 mutant growth inhibition, active compounds read high
Procedure, shortened: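 Read-out: growth inhibition versus vehicle-treated controls. Cells were a DNA repair-deficient yeast strain treated with compounds.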

[2] = NCI Yeast Anticancer Drug Screen. Data for the wt1 strain (AID 149);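 further: 0% = growth of vehicle-treated wt1 cultures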; details: S. cerevisiae wt1 strain (SPY 50644) growth inhibition, active compounds read high
Procedure, shortened: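 Yeast wt1 strain exposed to compounds; growth inhibition measured relative to vehicle-treated controls.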

[3] = NCI Yeast Anticancer Drug Screen. Data for the rad50EPP+ strain (AID 151);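 further: 0% = growth of vehicle-treated control cultures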; details: S. cerevisiae rad50 mutant strain, active compounds read high
Procedure, shortened: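 Growth inhibition read against vehicle controls in rad50EPP+ yeast, a strain altered in DNA damage repair, after compound exposure.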

[4] = NCI Yeast Anticancer Drug Screen. Data for the mgt1 strain (AID 153); details: S. cerevisiae mgt1 mutant growth inhibition, active compounds read high
Procedure, shortened: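 mgt1 yeast grown with test compound; read-out is growth inhibition versus vehicle-treated cultures.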

[5] = NCI Yeast Anticancer Drug Screen. Data for the rad50 strain (AID 155);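 further: 0% = growth of vehicle-only cultures of the same strain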; details: S. cerevisiae rad50 strain growth inhibition, active compounds read high
Procedure, shortened: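 Yeast carrying a defined DNA repair defect were exposed to test compounds, and growth was compared with vehicle-treated controls to give percent inhibition.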

[6] = NCI Yeast Anticancer Drug Screen. Data for the mec2-1 strain (AID 157); details: S. cerevisiae mec2-1 strain, active compounds read high
Procedure, shortened: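 Yeast mec2-1 mutant treated with compound. Readout: growth inhibition vs vehicle controls.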

[7] = NCI Yeast Anticancer Drug Screen. Data for the rad14 strain (AID 159);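 further: 0% = growth of vehicle-treated control cultures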; details: S. cerevisiae rad14 strain growth inhibition, active compounds read high
Procedure, shortened: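 Yeast cells carrying a defined DNA-repair defect were exposed to compounds, and growth inhibition was calculated relative to vehicle-treated control cultures.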

[8] = NCI Yeast Anticancer Drug Screen. Data for the sgs1 mgt1 strain (AID 161);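 further: 0% = growth of cultures given vehicle only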; details: S. cerevisiae sgs1 mgt1 strain, active compounds read high
Procedure, shortened: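 Inhibition of yeast growth, normalised to vehicle-treated controls, is reported for a strain bearing genetic alterations in DNA damage repair.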

[9] = NCI Yeast Anticancer Drug Screen. Data for the CLN2oe strain (AID 163);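 further: 0% = growth of vehicle-only control cultures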; details: S. cerevisiae CLN2oe strain, active compounds read high
Procedure, shortened: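 Read-out: yeast growth inhibition, expressed relative to vehicle-only controls. The strain bears an engineered cell-cycle alteration.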

[10] = NCI Yeast Anticancer Drug Screen. Data for the cln2 rad14 strain (AID 165);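 further: 0% = growth equal to vehicle treated cultures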; details: S. cerevisiae cln2 rad14 strain, active compounds read high
Procedure, shortened: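 cln2 rad14 yeast strain; compound exposure; growth inhibition read vs vehicle controls.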

[11] = NCI Yeast Anticancer Drug Screen. Data for the bub3 strain (AID 167); details: S. cerevisiae bub3 mutant strain, active compounds read high
Procedure, shortened: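 Compounds were applied to a genetically altered yeast strain carrying a cell-cycle control defect. Growth inhibition was scored against vehicle-treated controls.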

[12] = NCI Yeast Anticancer Drug Screen. Data for the wt2 strain (AID 169);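 further: 0% = growth of vehicle-treated yeast cultures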; details: S. cerevisiae wt2 strain growth inhibition, active compounds read high
Procedure, shortened: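 Read-out: growth inhibition versus vehicle-treated control cultures after compound exposure of the yeast strain.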

[13] = NCI Yeast Anticancer Drug Screen. Data for the sgs1 strain (AID 173);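 further: 0% = growth of vehicle-only control cultures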; details: S. cerevisiae sgs1 mutant, active compounds read high
Procedure, shortened: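 Read-out: yeast growth inhibition relative to vehicle controls, following compound exposure of a strain with a defined DNA repair/cell cycle alteration.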

[14] = NCI Yeast Anticancer Drug Screen. Data for the mlh1 rad18 strain (AID 175); details: S. cerevisiae mlh1 rad18 strain growth inhibition, active compounds read high
Procedure, shortened: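 Yeast w/ defined DNA-repair lesions; compound exposure; growth vs vehicle controls → % inhibition.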

[15] = NCI Yeast Anticancer Drug Screen. Data for the rad18 strain (AID 177); details: S. cerevisiae rad18 mutant growth inhibition, active compounds read high
Procedure, shortened: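 Readout: growth inhibition vs vehicle controls. Cells: genetically altered yeast strain, DNA repair defect.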

[16] = at 5.0 µM (retest, dose inferred, filed as 0.5)
[17] = at 50.0 µM (retest, dose inferred, filed as 5.0)

Which growth inhibition ([1]; at 1.2 µM) does the source give for `CC(=O)/C=C/c1cc([N+](=O)[O-])ccc1O` here?
Its growth inhibition is -47%.

And the growth inhibition ([1]; at 3.7 µM)?
Its growth inhibition is -33%.

And the growth inhibition ([1]; at 11.0 µM)?
Its growth inhibition is -9%.

What about the growth inhibition ([1]; at 33.0 µM) of the same compound?
The growth inhibition was 79% (active).

What about the growth inhibition ([1]; at 100.0 µM) of the same compound?
The growth inhibition was 97% (active).

And the growth inhibition ([2]; at 1.2 µM)?
The growth inhibition was -12%.

What about the growth inhibition ([2]; at 3.7 µM) of the same compound?
Its growth inhibition is -33%.

What about the growth inhibition ([2]; at 11.0 µM) of the same compound?
Its growth inhibition is -2%.

And the growth inhibition ([2]; at 33.0 µM)?
Its growth inhibition is 66%.

What about the growth inhibition ([2]; at 100.0 µM) of the same compound?
The growth inhibition was 97% (active).

What about the growth inhibition ([3]; at 1.2 µM) of the same compound?
Its growth inhibition is -27%.

What about the growth inhibition ([3]; at 3.7 µM) of the same compound?
Its growth inhibition is -4%.

And the growth inhibition ([3]; at 11.0 µM)?
Its growth inhibition is 30%.

What about the growth inhibition ([3]; at 33.0 µM) of the same compound?
The growth inhibition was 78% (active).

What about the growth inhibition ([3]; at 100.0 µM) of the same compound?
Its growth inhibition is 95% (active).

And the growth inhibition ([4]; at 1.2 µM)?
Its growth inhibition is -1%.

And the growth inhibition ([4]; at 3.7 µM)?
Its growth inhibition is 2%.

What about the growth inhibition ([4]; at 11.0 µM) of the same compound?
The growth inhibition was -2%.

What about the growth inhibition ([4]; at 33.0 µM) of the same compound?
The growth inhibition was 94% (active).

And the growth inhibition ([4]; at 100.0 µM)?
The growth inhibition was 97% (active).

What about the growth inhibition ([5]; at 1.2 µM) of the same compound?
Its growth inhibition is -22%.

What about the growth inhibition ([5]; at 3.7 µM) of the same compound?
The growth inhibition was -20%.

And the growth inhibition [5, 16]?
Its growth inhibition is 7%.

What about the growth inhibition ([5]; at 11.0 µM) of the same compound?
Its growth inhibition is -5%.

What about the growth inhibition ([5]; at 33.0 µM) of the same compound?
Its growth inhibition is 83% (active).

And the growth inhibition [5, 17]?
Its growth inhibition is 85% (active).

What about the growth inhibition ([5]; at 50.0 µM) of the same compound?
The growth inhibition was 86% (active).

What about the growth inhibition ([5]; at 100.0 µM) of the same compound?
Its growth inhibition is 97% (active).

What about the growth inhibition ([6]; at 1.2 µM) of the same compound?
The growth inhibition was -5%.

What about the growth inhibition ([6]; at 3.7 µM) of the same compound?
The growth inhibition was -25%.

And the growth inhibition [6, 16]?
The growth inhibition was 0%.

And the growth inhibition ([6]; at 11.0 µM)?
Its growth inhibition is 29%.

And the growth inhibition ([6]; at 33.0 µM)?
Its growth inhibition is 96% (active).

And the growth inhibition [6, 17]?
Its growth inhibition is 89% (active).

What about the growth inhibition ([6]; at 50.0 µM) of the same compound?
The growth inhibition was 90.5% (active).

What about the growth inhibition ([6]; at 100.0 µM) of the same compound?
The growth inhibition was 99% (active).

And the growth inhibition ([7]; at 1.2 µM)?
Its growth inhibition is -30%.

What about the growth inhibition ([7]; at 3.7 µM) of the same compound?
Its growth inhibition is -22%.

What about the growth inhibition ([7]; at 11.0 µM) of the same compound?
Its growth inhibition is 9%.

What about the growth inhibition ([7]; at 33.0 µM) of the same compound?
The growth inhibition was 97% (active).

And the growth inhibition ([7]; at 100.0 µM)?
The growth inhibition was 98% (active).

What about the growth inhibition [8, 16] of the same compound?
The growth inhibition was 12%.

And the growth inhibition [8, 17]?
The growth inhibition was 87% (active).

And the growth inhibition ([8]; at 50.0 µM)?
The growth inhibition was 88.9% (active).

What about the growth inhibition ([9]; at 1.2 µM) of the same compound?
The growth inhibition was -5%.

What about the growth inhibition ([9]; at 3.7 µM) of the same compound?
Its growth inhibition is 3%.

What about the growth inhibition ([9]; at 11.0 µM) of the same compound?
Its growth inhibition is 23%.

What about the growth inhibition ([9]; at 33.0 µM) of the same compound?
The growth inhibition was 86% (active).

And the growth inhibition ([9]; at 100.0 µM)?
The growth inhibition was 98% (active).

And the growth inhibition [10, 16]?
The growth inhibition was 36%.

And the growth inhibition [10, 17]?
Its growth inhibition is 87% (active).

And the growth inhibition ([10]; at 50.0 µM)?
Its growth inhibition is 46.5%.

And the growth inhibition ([11]; at 1.2 µM)?
Its growth inhibition is -28%.

What about the growth inhibition ([11]; at 3.7 µM) of the same compound?
Its growth inhibition is -18%.

What about the growth inhibition [11, 16] of the same compound?
Its growth inhibition is 21%.

What about the growth inhibition ([11]; at 11.0 µM) of the same compound?
The growth inhibition was 11%.

And the growth inhibition ([11]; at 33.0 µM)?
The growth inhibition was 95% (active).

What about the growth inhibition [11, 17] of the same compound?
Its growth inhibition is 92% (active).

What about the growth inhibition ([11]; at 50.0 µM) of the same compound?
The growth inhibition was 49.7%.

What about the growth inhibition ([11]; at 100.0 µM) of the same compound?
Its growth inhibition is 98% (active).

What about the growth inhibition ([12]; at 1.2 µM) of the same compound?
Its growth inhibition is -31%.

What about the growth inhibition ([12]; at 3.7 µM) of the same compound?
Its growth inhibition is -32%.

What about the growth inhibition ([12]; at 11.0 µM) of the same compound?
The growth inhibition was -23%.

And the growth inhibition ([12]; at 33.0 µM)?
The growth inhibition was 76% (active).

And the growth inhibition ([12]; at 100.0 µM)?
Its growth inhibition is 98% (active).

And the growth inhibition ([13]; at 1.2 µM)?
Its growth inhibition is -28%.

What about the growth inhibition ([13]; at 3.7 µM) of the same compound?
Its growth inhibition is -24%.

And the growth inhibition ([13]; at 11.0 µM)?
Its growth inhibition is 9%.

What about the growth inhibition ([13]; at 33.0 µM) of the same compound?
The growth inhibition was 94% (active).

And the growth inhibition ([13]; at 100.0 µM)?
The growth inhibition was 98% (active).

And the growth inhibition [14, 16]?
The growth inhibition was 24%.

What about the growth inhibition [14, 17] of the same compound?
Its growth inhibition is 97% (active).

And the growth inhibition ([14]; at 50.0 µM)?
Its growth inhibition is 85.1% (active).

What about the growth inhibition ([15]; at 1.2 µM) of the same compound?
The growth inhibition was -51%.

And the growth inhibition ([15]; at 3.7 µM)?
Its growth inhibition is -47%.

What about the growth inhibition ([15]; at 11.0 µM) of the same compound?
Its growth inhibition is -23%.

What about the growth inhibition ([15]; at 33.0 µM) of the same compound?
The growth inhibition was 74% (active).

What about the growth inhibition ([15]; at 100.0 µM) of the same compound?
The growth inhibition was 97% (active).
